Assay outcomes from PubChem BioAssay.
A selection: hits, their analogues and other compounds. The true share with any hit is near 12%.
AMA1 RON2 block: disrupts binding of P. falciparum AMA1 to RON2; hit rate 0.2% among 360,000; Potency, µM (top dose mostly 58.2 µM), usual class: inhibitors; AlphaScreen AMA1-biotinylated RON2 peptide binding; also: nearly all actives have a fitted effect of over 45% in size
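AMA1 (3D7) with his tag at 25 nM final met compounds first, then biotinylated RON2 peptide at 25 nM; detection used donor plus acceptor beads, 10 µg/mL apiece, read by AlphaScreen after 30 min at room temperature.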
HCV inhibitor: blocks hepatitis C virus; AID 651820; Potency, µM (doses to about 41.8 µM), actives largely listed as inhibitors; Huh7.5.1 HCVcc-Cre infection, luciferase reporter, 44 h; hit rate 3.4% among 340,000
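Whole-lifecycle infectious HCVcc-Cre system; cells 1,000/well, compound then virus (~0.5 moi) added 4 h after plating, 44 h culture. Luciferase read 15 sec following 15 min substrate incubation, room temp.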
Pf growth 96h: P. falciparum growth inhibition at 96 hours; P. falciparum luciferase reporter growth, 96 h; Potency, µM (doses to about 28.7 µM), hits mostly inhibitors; hit rate 6.9% among 320,000
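Erythrocytes infected with luciferase-expressing P. falciparum were dispensed at 2% hematocrit and 0.05% parasitemia (final), then incubated with compounds 96 hours at 37 C in 5% CO2. Luminescence after detection reagent addition reported growth.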
SARS PLP yeast: inhibitors of SARS-CoV papain-like protease in yeast. S. cerevisiae expressing SARS-CoV PLpro, growth rescue. Potency, µM (titrated, usually from 32.9 µM), hits mostly activators. hit rate 0.19% among 330,000; calls by dose curve; also: nearly all actives have a fitted effect of over 55% in size
Pf growth 48h: inhibits P. falciparum growth in the first generation, 48 h; Potency, µM (doses to about 28.7 µM), most hits filed as inhibitors; P. falciparum luciferase growth in erythrocytes, 48 h; AID 504832; hit rate 5.9% among 310,000
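Read-out is firefly luciferase luminescence from an integrated reporter in P. falciparum, so falling signal marks reduced parasite growth. Infected erythrocytes were at 2% hematocrit and 0.1% parasitemia (final) in Albumax-supplemented RPMI 1640.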
NS1 inh: blocks influenza NS1 protein function | Potency, µM (doses to about 46.1 µM) | hit rate 0.4% among 270,000; calls by dose curve; also: actives are rising curves; nearly all actives have a fitted effect of over 50% in size
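S. cerevisiae expressing influenza A NS1, grown in glucose, washed, then diluted 1:100 into pH 6.0 -URA galactose medium with 23 nl compound. Growth recovery read as OD600; NS1-free strain serves as control.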
A number is an active result; - = inactive; ? = inconclusive; . = no result given; [ ] = remark or other dose. Unless noted, calls follow the shape of the dose curve; as a rule, active = well fitted curve in the direction sought with a large enough effect; inconclusive = small, poorly fitted or top-dose-only effect, or another doubt; inactive = no such curve, though single readings can be large; an effect the other way counts as inactive or inconclusive.

SMILES	AMA1 RON2 block	HCV inhibitor	Pf growth 96h	SARS PLP yeast	Pf growth 48h	NS1 inh
Cc1ccc2cc(CCNC(=O)c3ccc(S(=O)(=O)N4CCOCC4)cc3)c(=O)[nH]c2c1C	-	?	12µM	-	?	-
CCCCn1c(N)c(N(CC(C)C)C(=O)c2ccc(S(=O)(=O)N3CCC(C)CC3)cc2)c(=O)[nH]c1=O	-	-	?	-	?	.
COc1c(C)cc(C(=O)C2CCCN(C(=O)CCc3scnc3C)C2)cc1C (configuration not stated)	-	10µM	-	-	-	-
CC(=O)c1cccc(NS(=O)(=O)c2c(C(=O)N3CCOCC3)c(C)n(C)c2C)c1	-	-	?	-	-	-
CCOC(=O)C1CCCN(C(=S)NC2CCCC2)C1 (configuration not stated)	-	-	-	-	-	-
CCCC[n+]1ccn(-c2nc3ccccc3nc2[N-]S(=O)(=O)c2ccccc2)c1	-	-	14.7µM	-	.	-
O=C(NNc1c2ccccc2nc2ccccc12)c1ccc(Cl)cc1	-	?	-	-	13µM	-
CC(C)(C)NC(=O)C(c1c[nH]c2ccccc12)N(C(=O)Cn1nnc(-c2ccc(Cl)cc2)n1)c1ccccc1F (configuration not stated)	-	10µM	-	-	?	?
CN(CCC#N)C(=O)Cn1nc(Cc2ccncc2)c2ccccc2c1=O	-	-	13µM	-	.	-
O=C(c1ccccc1)c1c[nH]c2cc3c(cc2c1=O)OCCO3	-	-	14.7µM	-	-	-
CCOC(=O)C1CCN(C/C=C/c2ccccc2[N+](=O)[O-])CC1	-	-	-	-	-	-
CCC(=O)Nc1ccccc1Sc1ncnc2scc(-c3ccccc3)c12	-	-	4.7µM	-	13µM	-
Cn1c(=O)n(C)c2cc(/C=N/N=C3/NC(=O)C(CC(=O)O)S3)ccc21 (configuration not stated)	-	-	-	-	-	-
CCCC[n+]1ccn(-c2nc3ccccc3nc2[N-]S(=O)(=O)c2cccs2)c1	-	-	5.86µM	-	?	-
COc1ccc(-c2nc(NC(=O)C3CCN(c4nc5ccccc5o4)CC3)sc2C)cc1	-	?	.	-	8.28µM	-
Cc1[nH]c2ccc(Cl)cc2c(=O)c1CN1CCCC1	-	-	-	-	-	-
COc1ccc(C(=O)CNc2cccc(F)c2)cc1	-	-	-	-	-	-
COc1ccc(C2=NN(C(=O)CCC(=O)O)C(c3ccccc3F)C2)cc1 (configuration not stated)	-	-	2.3µM	-	-	-
O=C(NC1CCCC1)C1CCCN1S(=O)(=O)c1cccc2cccnc12 (configuration not stated)	-	-	-	-	.	-
Cc1cc(N/N=C/c2ccccc2O)c2ccccc2n1	-	?	?	-	0.522µM	-
Cc1[nH]c2ccccc2c1SCCNC(=O)c1ccc(S(=O)(=O)N2CCCC2)cc1	-	?	13µM	-	?	-
CC(C)[C@@H](NC(=O)C1CCC(CNC(=O)[C@H](Cc2ccccc2)NC(=O)OC(C)(C)C)CC1)C(=O)O (some centres not stated)	-	-	-	-	-	-
O=C1C(Cc2cccc([N+](=O)[O-])c2)SC(=Nc2ccccc2)N1c1ccccc1 (configuration not stated)	?	-	7.4µM	-	8.3µM	-
CC1=C(C(=O)Nc2ccccc2)C(c2ccc(Cl)cc2)n2c(s/c(=C/c3cccc(OCC(=O)O)c3)c2=O)=N1 (configuration not stated)	-	-	-	-	1.65µM	-
CCc1ccc(/C=C/c2c[nH]c3ccccc23)[n+](CC)c1	-	?	0.074µM	-	0.21µM	-
SMILES	AMA1 RON2 block	HCV inhibitor	Pf growth 96h	SARS PLP yeast	Pf growth 48h	NS1 inh
COc1ccc(N=C2S/C(=C\c3cc(C)n(C)c3C)C(=O)N2C)cc1	-	11µM	9.3µM	-	?	?
O=C1NC[C@@H](CCCCN2C[C@H](Cc3ccc(O)cc3)N(Cc3ccccc3)C(=O)C2=O)N(Cc2ccccc2)C1=O	-	.	.	.	.	.
O=C(NNC(=S)NC(=O)C12CC3CC(CC(C3)C1)C2)c1ccncc1	-	-	3.3µM	-	3.3µM	-
Cc1cccc(C)c1NC(=O)C[n+]1cc(-c2ccccc2)n2c1CCC2	-	-	12µM	-	?	-
Cc1cccc(N2CCN(C(=O)c3cc(S(=O)(=O)N4CCCC4)cn3C)CC2)c1C	-	?	?	-	9.28µM	-
O=C(NCCCN1CCCC1)C1CCC(=O)N1C1CCCCC1 (configuration not stated)	-	-	-	-	-	-
Cc1cc(Br)c(OCC(=O)NN)c2c1CCC2	-	-	-	-	?	-
CCOc1ccc(CCNC(=O)CCc2nnc3ccc(N4CCCCC4)nn23)cc1OCC	-	-	5.2µM	-	?	-
CCOC(=O)/C(C#N)=C/c1cc(C)n(-c2ccc(C)cc2)c1C	-	8.91µM	-	-	.	-
COc1cc(C(=O)NCC2(N(C)C)CCCCC2)ccc1OCc1ccccc1	-	?	9.28µM	-	?	-
COc1ccc(OCC(=O)Nc2ccc(S(=O)(=O)N3CCOCC3)cc2)cc1	-	-	?	-	-	-
CC(=O)Nc1cccc(C(=O)OC(C(=O)c2ccc(C)cc2)c2ccccc2)c1 (configuration not stated)	-	?	-	-	1.5µM	-
O=C(O)c1ccccc1OC(C(=O)Nc1cc(Cl)cc(Cl)c1)c1ccccc1 (configuration not stated)	-	-	?	-	12µM	-
COCCn1c(SC(C)C(=O)Nc2ccc(Cl)cn2)nnc1-c1ccncc1 (configuration not stated)	-	?	-	-	-	.
Cc1ccc(/C=N/Nc2nc(N3CCCCC3)nc(N3CCCCC3)n2)o1	-	?	-	-	-	.
CCN1C(=NCCc2ccccn2)N[C@@H](c2cccc(F)c2)C(C(=O)OC)=C1C	-	-	?	-	-	-
C[C@@]12CC[C@@H]3[C@@H](CC[C@H]4C[C@@H](O)CC[C@]43C)[C@H]1CC[C@@H]2c1cc(C(F)(F)F)n[nH]1	.	.	.	.	.	-
COc1ccc(Cl)cc1NC(=O)c1nnn(CC(=O)Nc2ccc3c(c2)OCO3)c1N	-	-	15µM	-	-	-
CC[C@H](C)[C@@H](CNC)NC[C@@H](Cc1ccc(O)cc1)NCC(C)(C)C	-	?	13.1µM	-	?	-
Oc1ccc(Cl)cc1CNCc1cccc2ccccc12	-	-	0.928µM	-	0.415µM	.
Cc1cc2nc(-c3cccc(Cl)c3)c(Cc3ccsc3)n2c(C)c1Br	-	.	.	.	.	.
COc1cc(NCCC(=O)c2cccs2)c(OC)cc1Cl	14µM	-	-	-	-	.
O=[N+]([O-])c1ccc(-c2cnc(SCc3ccccc3Cl)[nH]2)cc1	-	?	?	-	-	-
